A selection: hits, their analogues and other compounds. The true share with any hit is near 2.6%.
GLP-1R agonist: GLP-1 receptor (human) agonism; P43220; HEK293 GLP-1R CRE-luciferase, luminescence, 4-6 h; cells express a hypersensitive GLP-1R form; Potency, µM (highest dose often 45.6 µM), hits mostly activators; hit rate 0.007% among 380,000; AID 624172
Target sequence (P43220 whole entry, looked up): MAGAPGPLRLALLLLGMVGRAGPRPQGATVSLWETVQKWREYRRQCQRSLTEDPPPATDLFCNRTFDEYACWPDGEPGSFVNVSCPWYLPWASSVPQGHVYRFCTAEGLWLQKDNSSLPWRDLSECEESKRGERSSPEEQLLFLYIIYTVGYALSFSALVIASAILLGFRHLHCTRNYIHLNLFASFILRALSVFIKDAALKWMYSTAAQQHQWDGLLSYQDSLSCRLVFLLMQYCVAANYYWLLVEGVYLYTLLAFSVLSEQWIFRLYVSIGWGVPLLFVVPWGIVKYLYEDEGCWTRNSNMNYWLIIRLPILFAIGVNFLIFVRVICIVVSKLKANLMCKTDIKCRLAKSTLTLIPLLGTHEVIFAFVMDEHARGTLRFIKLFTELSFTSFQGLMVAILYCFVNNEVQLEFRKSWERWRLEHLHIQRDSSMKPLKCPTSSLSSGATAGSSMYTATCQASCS
HEK293 tox: cytotoxicity in counter-screen for GLP-1R inverse agonists; HEK293 cAMP-luciferase reporter cells, luminescence, 24 h; hit rate 0.13% among 410,000; Potency, µM (top dose mostly 38.3 µM), most hits filed as inhibitors;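 note: loss of luciferase light is scored as toxicity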
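Here, cytotoxicity is scored as loss of luminescence. The MLSMR collection was tested on cells seeded in medium containing 10% Nu serum, with a 24 hr compound exposure preceded by 12 hours of culture.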
GLP-1R inv ag: GLP-1 receptor (human) inverse agonism | P43220 | HEK293 GLP-1R CRE-luciferase, luminescence, 24 h; GLP-1R form is constitutively active | Potency, µM (top dose mostly 38.3 µM), actives largely listed as inhibitors | hit rate 1.6% among 410,000; note: nearly all actives have a fitted effect of over 55% in size
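GLP-1R inverse agonism mode: basal reporter luminescence in engineered HEK293 cells measured after one day of compound exposure at 37 deg C, with a 12 min room-temperature detection step.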
BRCA1 expr act: activators of BRCA1 expression; MCF7-BRCA1-FFLuc reporter, luminescence, 48 h; response scale: scaled: vehicle 0%, 10 µM genistein 100%; Potency, µM (top dose mostly 46.1 µM), most hits filed as activators; hit rate 1.1% among 380,000; note: nearly all actives have a fitted effect of over 80% in size
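MCF7 cells carrying a BRCA1-firefly luciferase reporter (2000 cells/well, phenol-red free MEM) were attached for 2 h at 37 °C, then given compounds for 48 h. Luminescence was read 15 min after luciferase reagent; activity normalized to genistein (10 microM) and DMSO.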
Hits are given with their value; [ ] = another dose, or the depositor's remark. Calls come from the whole dose curve; as a rule, active = well fitted curve in the direction sought with a large enough effect; inconclusive = small, poorly fitted or top-dose-only effect, or another doubt; inactive = no such curve, though single readings can be large; an effect the other way counts as inactive or inconclusive.

For S=C1SCN(Cc2cccnc2)CN1Cc1cccnc1 the results were GLP-1R agonist inactive, HEK293 tox inconclusive, GLP-1R inv ag 3.2µM and BRCA1 expr act inactive.
Screening O=C1[C@H]2[C@@H](c3ccc(F)cc3)N3C(=O)N(c4cccc(Cl)c4)C(=O)[C@@]3(Cc3ccccc3)[C@H]2C(=O)N1C1CCCCC1 returned GLP-1R agonist inactive, HEK293 tox inactive, GLP-1R inv ag 5.62µM and BRCA1 expr act inactive.
Screening Cc1ccc(CSCC(=O)Nc2ccccc2C(=O)O)cc1 returned GLP-1R agonist inactive, HEK293 tox inactive, GLP-1R inv ag inconclusive and BRCA1 expr act inconclusive.
c1coc(-c2nc(-c3ccncc3)no2)c1 was read as GLP-1R agonist inactive, HEK293 tox inactive, GLP-1R inv ag inactive and BRCA1 expr act 3.2µM.
`COc1ccccc1CNC(=O)Cc1ccccc1` gave GLP-1R agonist inactive, HEK293 tox inactive, GLP-1R inv ag inactive and BRCA1 expr act 11µM.
`O=C(Oc1ccccc1Cl)c1ccccc1` gave GLP-1R agonist inactive, HEK293 tox inactive, GLP-1R inv ag inactive and BRCA1 expr act inactive.
Screening O=C(CC1SC(=Nc2ccccc2)N(CCc2ccccn2)C1=O)Nc1ccc(F)cc1 (centres undefined) returned GLP-1R agonist inactive, HEK293 tox inactive, GLP-1R inv ag inconclusive and BRCA1 expr act inactive.
Cc1ccc(C(=O)c2coc3c2C(=O)C(=O)c2ccccc2-3)cc1 was read as GLP-1R agonist inactive, HEK293 tox inconclusive, GLP-1R inv ag inactive and BRCA1 expr act 17.8µM.
Cc1cc(C)cc(-n2c(SCC(N)=O)nc3c(oc4ccccc43)c2=O)c1 was read as HEK293 tox inactive, GLP-1R inv ag inconclusive and BRCA1 expr act inactive.
Screening CCOC(=O)c1sc(N)c(C(=O)Nc2ccccc2)c1C returned GLP-1R agonist inactive, HEK293 tox inactive, GLP-1R inv ag inactive and BRCA1 expr act 13µM.
COc1cc(C(CC(=O)NCc2ccc(F)cc2)N2Cc3ccccc3C2=O)cc(OC)c1OC (centres undefined) was read as GLP-1R agonist inactive, HEK293 tox inactive, GLP-1R inv ag inactive and BRCA1 expr act inactive.
For FC(F)C(F)(F)Oc1cccc(Nc2nccn3c(-c4ccc5ccccc5c4)cnc23)c1 the results were GLP-1R agonist inactive, HEK293 tox inactive, GLP-1R inv ag 11µM and BRCA1 expr act inactive.
CN(Cc1ccccc1)C(=O)CN1CCN(S(=O)(=O)c2ccc(Cl)c(Cl)c2)CC1 was read as GLP-1R agonist inactive, HEK293 tox inactive, GLP-1R inv ag inconclusive and BRCA1 expr act inactive.
Cc1noc(C)c1COc1cccc(C(=O)OCCOc2ccc(F)cc2)c1 was read as GLP-1R agonist inactive, HEK293 tox inactive, GLP-1R inv ag 10µM and BRCA1 expr act inactive.
For COc1ccc2oc(C(=O)NCCC(C)C)c(C)c2c1 the results were GLP-1R agonist inactive, HEK293 tox inactive, GLP-1R inv ag inconclusive and BRCA1 expr act 7.1µM.
`CC(c1ccccn1)N(C)C(=O)c1ccc2nc(Cc3ccccc3F)oc2c1` (centres undefined) gave GLP-1R agonist inactive, HEK293 tox inactive, GLP-1R inv ag inactive and BRCA1 expr act 11µM.
For O=C(Nc1ccc(NC(=O)c2ccco2)nc1)c1ccco1 the results were GLP-1R agonist inactive, HEK293 tox inactive, GLP-1R inv ag inactive and BRCA1 expr act inactive.
For COCOCCn1cc(CN2CCS(=O)(=O)N(Cc3ccc(-c4ccc(Cl)c(Cl)c4)cc3)C(C)C2=O)nn1 (centres undefined) the results were GLP-1R agonist inactive, HEK293 tox inactive, GLP-1R inv ag 11.2µM and BRCA1 expr act inactive.
For N#Cc1ccccc1Oc1ccc(S(=O)(=O)N2CCCCC2)cn1 the results were GLP-1R agonist inactive, HEK293 tox inactive, GLP-1R inv ag inactive and BRCA1 expr act 10µM.
Screening COc1ccc(-n2c(=O)c3c(c4cc(OC)ccc4n3C)n(Cc3c(F)cccc3Cl)c2=O)cc1 returned GLP-1R agonist inactive, HEK293 tox inactive, GLP-1R inv ag inactive and BRCA1 expr act inactive.
Screening COc1cccc(NC(=O)CCc2nnc3n(CC(C)C)c(=O)c4ccccc4n23)c1 returned HEK293 tox inactive and GLP-1R inv ag inactive.
`CCCN(CCC)c1nc(-c2ccccc2F)nc2ccccc12` gave HEK293 tox inactive and GLP-1R inv ag inactive.
For CC1CN(C(=O)c2ccccc2Nc2ccc(SC(F)F)cc2)CC(C)O1 (centres undefined) the results were GLP-1R agonist inactive, HEK293 tox inactive, GLP-1R inv ag inactive and BRCA1 expr act inactive.
`COc1ccc(NC(=O)/C=C/c2ccc(F)cc2)cn1` gave GLP-1R agonist inactive, HEK293 tox inactive, GLP-1R inv ag inactive and BRCA1 expr act inactive.
For CCN(CC)c1ccc(N=Nc2ccc(S(=O)(=O)N(C)C)cc2)c(S(=O)(=O)NCC[n+]2ccccc2)c1 the results were GLP-1R agonist inactive.
Screening COc1ccc2cc(C(=O)C3CCCN(Cc4cccc(C)n4)C3)ccc2c1 (centres undefined) returned GLP-1R agonist inactive, HEK293 tox 3.2µM, GLP-1R inv ag 4.5µM and BRCA1 expr act inactive.
`O=C(O)Cc1ccc2sc(-c3ccccc3)nc2c1` gave GLP-1R agonist inactive, HEK293 tox inactive, GLP-1R inv ag inactive and BRCA1 expr act inactive.
`CCOC(=O)c1ccc2nc(C)cc(Nc3ccc(OC(C)C)cc3)c2c1` gave GLP-1R agonist inactive, HEK293 tox inactive, GLP-1R inv ag inconclusive and BRCA1 expr act inactive.
For COc1ccc(C(C(=O)Nc2ccc3c(c2)OCO3)N(C)C(=O)Cc2c[nH]c3ccccc23)cc1 (centres undefined) the results were GLP-1R agonist inactive, HEK293 tox inactive, GLP-1R inv ag 2.2µM and BRCA1 expr act inactive.
`S=C(NCCSCc1ccc(Cl)c(Cl)c1)Nc1ccccc1` gave GLP-1R agonist inactive, HEK293 tox inconclusive, GLP-1R inv ag inconclusive and BRCA1 expr act inactive.
For COc1cc2c(NC3CCN(C)CC3)nc(N3CCCN(C)CC3)nc2cc1OCCN(C)C the results were BRCA1 expr act inactive.
COc1cc(/C=C2/C(=O)NN(c3cccc(Cl)c3)C2=O)cc(OC)c1O was read as GLP-1R agonist inactive, HEK293 tox inactive, GLP-1R inv ag 2.8µM and BRCA1 expr act inactive.
COc1ccc(C(=O)C[n+]2cccc3cc(Cl)ccc32)cc1 was read as BRCA1 expr act inactive.
CS(=O)c1ccccc1-c1nc(-c2ccc(Cl)cc2)no1 (centres undefined) was read as GLP-1R agonist inactive, HEK293 tox inactive[7.66 µM], GLP-1R inv ag inactive[7.66 µM] and BRCA1 expr act 11µM.
Screening N#Cc1nc(-c2ccco2)oc1N1CCN(C(c2ccccc2)c2ccccc2)CC1 returned GLP-1R agonist inactive, HEK293 tox inactive, GLP-1R inv ag 10µM and BRCA1 expr act inactive.
`CCOC(=O)c1sc(NC(=O)Nc2ccccc2F)nc1C` gave GLP-1R agonist inactive, HEK293 tox inactive, GLP-1R inv ag inconclusive and BRCA1 expr act inactive.
CC1(C)CC(=O)c2c(O)cc(OCc3ccc(Br)cc3)cc2O1 was read as GLP-1R agonist inactive, HEK293 tox inactive, GLP-1R inv ag inactive and BRCA1 expr act 3.55µM.
Screening CN1CCC(N(C)S(=O)(=O)c2ccc(NC(=O)COc3ccc(F)cc3)cc2)CC1 returned GLP-1R agonist inactive, HEK293 tox inactive, GLP-1R inv ag inconclusive and BRCA1 expr act inactive.
Screening Cc1oc2c(c1C(=O)c1ccc(Cl)cc1)C(=O)C(=O)c1ccccc1-2 returned GLP-1R agonist inactive, HEK293 tox inactive, GLP-1R inv ag inactive and BRCA1 expr act inactive.
Screening Cc1cccnc1CN1CCN(Cc2nc(C(c3ccccc3)c3ccccc3)no2)CC1 returned GLP-1R agonist inactive, HEK293 tox inactive, GLP-1R inv ag 5.01µM and BRCA1 expr act inactive.

Screening data as filed in PubChem BioAssay.
